Measured values taken from PubChem BioAssay (NCI).
This is part of a sample that, as a whole, favours compounds with a hit. Of some 79,000 tested, about 15% had one in any assay. Values without a mark were called inactive. Activity calls are given as the source filed them. No stated cut-off is given here; in the data, active means growth inhibition above about 70%; inactive means the rest.

How the values were obtained:
[1] = NCI Yeast Anticancer Drug Screen. Data for the rad50 strain (AID 155);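 further: 0% = growth of vehicle-only cultures of the same strain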; conditions: S. cerevisiae rad50 strain growth inhibition, active compounds read high
Outline: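 Inhibition values express reduced yeast growth in compound-treated cultures relative to vehicle-treated controls.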

[2] = NCI Yeast Anticancer Drug Screen. Data for the mec2-1 strain (AID 157); conditions: S. cerevisiae mec2-1 strain, active compounds read high
Outline: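 Vehicle-treated cultures served as reference for growth inhibition of compound-exposed mec2-1 yeast.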

[3] = NCI Yeast Anticancer Drug Screen. Data for the sgs1 mgt1 strain (AID 161);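 further: 0% = growth of cultures given vehicle only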; conditions: S. cerevisiae sgs1 mgt1 strain, active compounds read high
Outline: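 Test agents were incubated with a DNA-repair-mutant yeast strain. Growth was then read and compared against vehicle-treated controls.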

[4] = NCI Yeast Anticancer Drug Screen. Data for the cln2 rad14 strain (AID 165);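 further: 0% = growth equal to vehicle treated cultures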; conditions: S. cerevisiae cln2 rad14 strain, active compounds read high
Outline: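 Each compound was tested on cln2 rad14 yeast. Inhibition of growth was calculated against vehicle-exposed controls.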

[5] = NCI Yeast Anticancer Drug Screen. Data for the bub3 strain (AID 167); conditions: S. cerevisiae bub3 mutant strain, active compounds read high
Outline: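 Steps: expose the mutant yeast strain to compound; grow alongside vehicle-treated cultures; measure growth; express inhibition against the vehicle cultures.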

[6] = NCI Yeast Anticancer Drug Screen. Data for the mlh1 rad18 strain (AID 175); conditions: S. cerevisiae mlh1 rad18 strain growth inhibition, active compounds read high
Outline: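 Vehicle-treated cultures served as the reference for growth inhibition in a yeast strain carrying DNA damage repair alterations exposed to each compound.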

[7] = at 5.0 µM (retest, dose inferred, filed as 0.5)
[8] = at 50.0 µM (retest, dose inferred, filed as 5.0)

CNc1c(C(=O)Nc2ccccc2)c(=O)n(C)c(=O)n1C
growth inhibition [1, 7]: 99% (active) | growth inhibition [1, 8]: 99% (active) | growth inhibition ([1]; at 50.0 µM): 62.9% | growth inhibition [2, 7]: 100% (active) | growth inhibition [2, 8]: 99% (active) | growth inhibition ([2]; at 50.0 µM): 81% (active) | growth inhibition [3, 7]: 99% (active) | growth inhibition [3, 8]: 99% (active) | growth inhibition ([3]; at 50.0 µM): 32.8% | growth inhibition [4, 7]: 99% (active) | growth inhibition [4, 8]: 99% (active) | growth inhibition ([4]; at 50.0 µM): 2.3% | growth inhibition [5, 7]: 99% (active) | growth inhibition [5, 8]: 99% (active) | growth inhibition ([5]; at 50.0 µM): 90.8% (active) | growth inhibition [6, 7]: 99% (active) | growth inhibition [6, 8]: 99% (active) | growth inhibition ([6]; at 50.0 µM): 74.5% (active)

C/C=C/C=N/N(c1nnc(-c2ccccc2)c(-c2ccccc2)n1)S(=O)(=O)c1ccc(C)cc1
growth inhibition [1, 7]: 58% | growth inhibition [1, 8]: 58% | growth inhibition ([1]; at 50.0 µM): 92.2% (active) | growth inhibition [2, 7]: 29% | growth inhibition [2, 8]: 29% | growth inhibition ([2]; at 50.0 µM): 91.3% (active) | growth inhibition [3, 7]: 36% | growth inhibition [3, 8]: 36% | growth inhibition ([3]; at 50.0 µM): 90.1% (active) | growth inhibition [5, 7]: 52% | growth inhibition [5, 8]: 52% | growth inhibition ([5]; at 50.0 µM): 92.3% (active) | growth inhibition [6, 7]: 34% | growth inhibition [6, 8]: 34% | growth inhibition ([6]; at 50.0 µM): 91.5% (active)

C/C(O)=C(/C=N\C(=S)Nc1ccc(Cl)c(Cl)c1)C(=O)Nc1ccccc1C
growth inhibition [1, 7]: -11% | growth inhibition [1, 8]: 40% | growth inhibition ([1]; at 50.0 µM): 67% | growth inhibition [2, 7]: -6% | growth inhibition [2, 8]: 26% | growth inhibition ([2]; at 50.0 µM): 39.6% | growth inhibition [3, 7]: 1% | growth inhibition [3, 8]: 22% | growth inhibition ([3]; at 50.0 µM): 73.5% (active) | growth inhibition [4, 7]: -7% | growth inhibition [4, 8]: 34% | growth inhibition ([4]; at 50.0 µM): -10.2% | growth inhibition [5, 7]: -15% | growth inhibition [5, 8]: 13% | growth inhibition ([5]; at 50.0 µM): 51.6% | growth inhibition [6, 7]: 11% | growth inhibition [6, 8]: 22% | growth inhibition ([6]; at 50.0 µM): 57.7%

CN(C)C1CCC2C3CCC4=CC(=O)CCC4(C)C3CCC21C (stereo not given)
growth inhibition [1, 7]: 2% | growth inhibition [1, 8]: 28% | growth inhibition ([1]; at 50.0 µM): 77.1% (active) | growth inhibition [2, 7]: 17% | growth inhibition [2, 8]: 21% | growth inhibition ([2]; at 50.0 µM): 48% | growth inhibition [3, 7]: 8% | growth inhibition [3, 8]: 39% | growth inhibition ([3]; at 50.0 µM): 69.5% | growth inhibition [4, 8]: 55% | growth inhibition ([4]; at 50.0 µM): 47.1% | growth inhibition [5, 7]: 2% | growth inhibition [5, 8]: -63% | growth inhibition ([5]; at 50.0 µM): 40% | growth inhibition [6, 7]: 2% | growth inhibition [6, 8]: 35% | growth inhibition ([6]; at 50.0 µM): 51.7%

Clc1ccc2nc(CCSCCc3nc4ccc(Cl)cc4[nH]3)[nH]c2c1
growth inhibition [1, 7]: 5% | growth inhibition [1, 8]: 97% (active) | growth inhibition ([1]; at 50.0 µM): 87.8% (active) | growth inhibition [2, 7]: 7% | growth inhibition [2, 8]: 98% (active) | growth inhibition ([2]; at 50.0 µM): 98.7% (active) | growth inhibition [3, 7]: 7% | growth inhibition [3, 8]: 97% (active) | growth inhibition ([3]; at 50.0 µM): 82% (active) | growth inhibition [4, 7]: -15% | growth inhibition [4, 8]: 99% (active) | growth inhibition ([4]; at 50.0 µM): 59.9% | growth inhibition [5, 7]: -10% | growth inhibition [5, 8]: 98% (active) | growth inhibition ([5]; at 50.0 µM): 94.8% (active) | growth inhibition [6, 7]: 0% | growth inhibition [6, 8]: 98% (active) | growth inhibition ([6]; at 50.0 µM): 97.9% (active)

CCC(=O)Oc1c(Br)c(Br)c(Br)c(Br)c1Br
growth inhibition [1, 7]: 8% | growth inhibition [1, 8]: 56% | growth inhibition ([1]; at 50.0 µM): 29% | growth inhibition [2, 7]: 17% | growth inhibition [2, 8]: 62% | growth inhibition ([2]; at 50.0 µM): 6% | growth inhibition [3, 7]: 7% | growth inhibition [3, 8]: 50% | growth inhibition ([3]; at 50.0 µM): 8.45% | growth inhibition [4, 7]: 21% | growth inhibition [4, 8]: 68% | growth inhibition ([4]; at 50.0 µM): 25.8% | growth inhibition [5, 7]: 56% | growth inhibition [5, 8]: 86% (active) | growth inhibition ([5]; at 50.0 µM): 92% (active) | growth inhibition [6, 7]: 35% | growth inhibition [6, 8]: 84% (active) | growth inhibition ([6]; at 50.0 µM): 19.5%

OCCSC(=S)Nc1ccc(Cl)c(Cl)c1
growth inhibition [1, 7]: 47% | growth inhibition [1, 8]: 99% (active) | growth inhibition ([1]; at 50.0 µM): 99.6% (active) | growth inhibition [2, 7]: 10% | growth inhibition [2, 8]: 100% (active) | growth inhibition ([2]; at 50.0 µM): 99.7% (active) | growth inhibition [3, 7]: 78% (active) | growth inhibition [3, 8]: 100% (active) | growth inhibition ([3]; at 50.0 µM): 99.8% (active) | growth inhibition [4, 7]: 0% | growth inhibition [4, 8]: 99% (active) | growth inhibition ([4]; at 50.0 µM): 99.5% (active) | growth inhibition [6, 7]: 85% (active) | growth inhibition [6, 8]: 99% (active) | growth inhibition ([6]; at 50.0 µM): 99.5% (active)

O/N=C(/C[N+]12CN3CN(CN(C3)C1)C2)c1ccc(I)cc1
growth inhibition [1, 7]: 0% | growth inhibition [1, 8]: 20% | growth inhibition ([1]; at 50.0 µM): 91.6% (active) | growth inhibition [2, 7]: -4% | growth inhibition [2, 8]: 40% | growth inhibition ([2]; at 50.0 µM): 84% (active) | growth inhibition [3, 7]: -4% | growth inhibition [3, 8]: 55% | growth inhibition ([3]; at 50.0 µM): 96.2% (active) | growth inhibition [4, 7]: -1% | growth inhibition [4, 8]: 23% | growth inhibition ([4]; at 50.0 µM): 91.7% (active) | growth inhibition [5, 7]: 1% | growth inhibition [5, 8]: 12% | growth inhibition ([5]; at 50.0 µM): 77.6% (active) | growth inhibition [6, 7]: 12% | growth inhibition [6, 8]: 57% | growth inhibition ([6]; at 50.0 µM): 92% (active)

CCN(CC)c1ccc(Cl)c2c1C(O)(C(C)C)C2(C)C (stereo not given)
growth inhibition [1, 7]: -20% | growth inhibition [1, 8]: 96% (active) | growth inhibition ([1]; at 50.0 µM): 88.2% (active) | growth inhibition [2, 7]: 9% | growth inhibition [2, 8]: 97% (active) | growth inhibition ([2]; at 50.0 µM): 92.4% (active) | growth inhibition [3, 7]: 1% | growth inhibition [3, 8]: 97% (active) | growth inhibition ([3]; at 50.0 µM): 89.7% (active) | growth inhibition [4, 7]: 24% | growth inhibition [4, 8]: 98% (active) | growth inhibition ([4]; at 50.0 µM): 89.3% (active) | growth inhibition [6, 7]: 17% | growth inhibition [6, 8]: 98% (active) | growth inhibition ([6]; at 50.0 µM): 87.5% (active)

COC1C(N)C(OC2C(Oc3cccc4c(O)c5c(=O)oc6ccc(C)c7c(=O)oc(c34)c5c67)OC(C)C(O)C2(C)O)OC(C)C1O (stereo not given)
growth inhibition [1, 7]: 12% | growth inhibition [1, 8]: 48% | growth inhibition ([1]; at 50.0 µM): 26.8% | growth inhibition [2, 7]: -6% | growth inhibition [2, 8]: 8% | growth inhibition ([2]; at 50.0 µM): 20.3% | growth inhibition [3, 7]: 29% | growth inhibition [3, 8]: 32% | growth inhibition ([3]; at 50.0 µM): 23.1% | growth inhibition [4, 7]: 8% | growth inhibition [4, 8]: 36% | growth inhibition ([4]; at 50.0 µM): 32% | growth inhibition [5, 7]: 19% | growth inhibition [5, 8]: 30% | growth inhibition ([5]; at 50.0 µM): 19.4% | growth inhibition [6, 7]: 11% | growth inhibition [6, 8]: 15% | growth inhibition ([6]; at 50.0 µM): 60.4%
